# In ChEMBL document CHEMBL4513216, “Probing the Open Global Health Chemical Diversity Library for Multistage-Active Starting Points for Next-Generation Antimalarials” (ACS Infect Dis, 2020):
# About 8,600 (12%) of roughly 69,000 compounds showed an effect of 50% or more. The entries come from a sample that favours strong results as a whole.
# Tested on: Plasmodium berghei
# Test: Screen against P. berghei liver stage (PbLuc), transformed with Luciferase, at 10uM
# Format: functional, HepG2
# Conditions: tested at 10 uM
row,SMILES,INHIBITION [%]
1,COCc1noc(CN2C(=O)OC[C@@H]2C(C)C)n1,14.6
2,CC(C)CSCCCNC(=O)C1CCC1,52.3
3,Cc1cc(C)c(CNc2cnc3ccccc3n2)c(=O)[nH]1,-1.35
4,O=C(Cn1ccnc1)N1C[C@@H]2CC[C@H](Oc3ccc(Cl)cc3)[C@@H]2C1,56
5,CN1C[C@H]2CC[C@@H](CC1=O)N2C(=O)c1ccc(-c2ccccc2)[nH]c1=O,-45
6,CC(C)Nc1nc(N2CCCC2)nc2c1CN(C(C)C)CC2,61.8
7,CCOC(=O)N1CCN(C(=O)c2snnc2-c2ccc(OC)cc2)CC1,4.66
8,CCC(C(=O)NCC1CCN(c2ccncc2)CC1)N(C)C (configuration not stated),34.9
9,CC(CNC(=O)Nc1cn[nH]c1)N1CCCC1 (configuration not stated),-21.9
10,Cc1ccc(-c2ncc(CNc3cnccc3CO)s2)cc1,80
11,C[C@@H]1CN(Cc2cc3ccccc3n2C)CC[C@]1(C)O,-13.6
12,CC(c1nc(C2CC2)no1)N(C)Cc1ccc(Cl)cc1 (configuration not stated),43.1
13,Cc1nn(CC(=O)NCc2cc3n(n2)CCCN(CC(C)C)C3)cc1Cl,58.7
14,O=C(NCCC1CN(C2CCCC2)CCO1)c1cc(=O)[nH]c(=O)[nH]1 (configuration not stated),51.5
15,O=c1cnc2ccccc2n1CCCn1cccn1,44.5
16,Cc1nnc(NCc2ccccc2S(=O)(=O)N(C)C)c(C#N)c1C,15.92
17,O=C(CCCOCc1ccccc1)N1CCCC(c2ncc[nH]2)C1 (configuration not stated),6.11
18,CC(NCc1cccc(C#N)c1)c1ccccn1 (configuration not stated),-21
19,CC[C@H](C)Nc1ncc(-c2cccc(NC(=O)CNC)c2)cn1,-21.1

row,SMILES,INHIBITION [%]
1,CCC(CNC(=O)COC)Oc1cccc(F)c1 (configuration not stated),26.7
2,COc1c(CNCc2cccnc2N2CCOCC2)c(C)nn1C,-7.7
3,CCc1ccccc1-c1cc(OC)nc(N)n1,35
4,Cc1cccc(N2CCCC3(C2)CN(c2nncs2)CCO3)c1 (configuration not stated),38.5
5,CCN(Cc1ccco1)C(=O)NCC(C)N1CCc2sccc2C1 (configuration not stated),-3.72
6,CCc1ncncc1C(=O)N1CCN(Cc2ccco2)CC1,50.4
7,COc1ccc(C(C)NCc2ccc(OC)c(OC)c2OC)cc1F (configuration not stated),67.1
8,COc1ccc2[nH]cc(C(=O)N3C[C@@H](O)[C@H](N4CCOCC4)C3)c2c1,29.5
9,CSc1nc2cc(C)n(CC(=O)NC(C)C)c2c(=O)n1CC(C)C,43.9
10,Fc1ccc(CN2CCC3(CC2)CCN(Cc2nccs2)CC3)cc1,42.6
11,Cc1cc(C)n(CC2CN(CC(=O)Nc3ccncc3)CCO2)n1 (configuration not stated),44.3
12,CC(C)N1CCCC(c2cc(C(F)(F)F)nc3nccn23)C1 (configuration not stated),3.03
13,O=C1[C@@H]2CCN(Cc3ccoc3)C[C@@H]2OCCN1Cc1cccc(F)c1,70.7
14,O=C(c1nc2c(o1)CN(CC1CC1)C2)N1CCCC1,18.5
15,Cc1cccc(CNC2CCCc3c2cnn3Cc2ccccc2)c1 (configuration not stated),26.4
16,Cc1cnn(CC(C)NCc2ccc(OCc3cscn3)cc2)c1 (configuration not stated),-11.4
17,CC(=O)N1CCO[C@@H]2CN(S(=O)(=O)c3cccs3)CC[C@@H]2C1,21.6
18,CC(C)c1nnc2n1CCN(Cc1ccc3c(c1)OCCO3)C2,-41.4
